From PubChem BioAssay (Tox21) come the findings set out here.

Molecules are shown by their SMILES. Where “and” joins values, the source holds several entries; their conditions need not be identical. Equal values may be shown once. Results filed as inconclusive are left out. A structure can be active in one record and inactive in another. Calls of active or inactive are those of the source. Unless noted, calls come from the whole dose curve; as a rule, active = well fitted curve in the direction sought with a large enough effect in the repeat runs; inconclusive = weak or mixed curves; inactive = no such curve, though single readings can be large; an effect the other way counts as inactive or inconclusive.

Assay [1] can be described thus: qHTS assay to identify small molecule agonists of the estrogen receptor alpha (ER-alpha) signaling pathway in the presence of an antagonist - cell viability counter screen (AID 1259386).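 Note: series mostly up to about 92 µM; cells exposed to compounds for 22 h at 37 °C before the viability read; nearly all actives have a fitted effect of over 30% in size.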 Summed up: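 Cells are starved of estrogens for 5 days in charcoal-stripped serum, seeded for 24hr and co-treated with ICI-182,780 (10.0nM final) and test compounds. After 22hr at 37C, viability is read as CellTiter-Fluor fluorescence.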

Assay [2] deals with Progesterone receptor (Homo sapiens) (UniProt P06401). Nature of the assay: qHTS assay to identify small molecule agonists of the progesterone receptor (PR) signaling pathway (AID 1346784; calls by dose curve; note: nearly all actives have a fitted effect of over 30% in size). Summed up:
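Fluorescence from LiveBLAzer B/G FRET substrate cleavage (2 hr, RT) reported PR activation in PR-UAS-bla HEK 293T cells treated 16 hr at 37C/5% CO2 with compounds; medium contained 2% charcoal-stripped FBS.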
A general note: In qHTS, concentration-response curves come from the screen itself.

A short description of assay [3]: qHTS assay to identify small molecule antagonists of the progesterone receptor (PR) signaling pathway - cell viability counter screen (AID 1346798). Note: nearly all actives have a fitted effect of over 50% in size. Note: potency is the fitted concentration of half-maximal effect. Summed up:
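CellTiter-Glo luminescence; PR-UAS-bla HEK293T, 3,000 cells/well; compound + R5020, 16 hr, 37C/5% CO2; 30 min RT before read.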

The nature of assay [4]: qHTS assay to identify small molecule antagonists of the TGF-beta/Smad signaling pathway - cell viability counter screen (AID 1346824). Note: nearly all actives have a fitted effect of over 50% in size. The method in brief: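 Cytotoxicity counter-screen run in the same wells as the beta-lactamase Smad reporter read: CellTiter-Glo luminescence after 30 min at room temperature. HEK 293T SBE-bla cells had 5 hr compound exposure at 37 C with TGF-beta1 (0.25 ng/mL stock).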

Assay [5] is described as follows: qHTS assay to identify small molecule agonists of the TGF-beta/Smad signaling pathway - cell viability counter screen (AID 1346829). Note: nearly all actives have a fitted effect of over 45% in size. Note: potency is the fitted concentration of half-maximal effect. The method in brief:
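Compound-treated SBE-bla HEK 293T cells (5 hr, 37 C) were assessed for viability with CellTiter-Glo in parallel with the reporter read.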

Assay [6] is described as follows: qHTS assay to identify small molecule agonists of the TGF-beta/Smad signaling pathway (AID 1346859; active = well fitted activation curve with a large enough effect in the signal ratio in the repeat runs, not every such curve was filed as active; the % refers to the signal ratio; note: series mostly up to about 77 µM). The method in brief: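 After overnight seeding, SBE-bla HEK 293T cells are dosed with compounds in DMSO and kept 5 hr at 37 C, 5% CO2. LiveBLAzer-type FRET substrate is then applied for 2 hr at room temperature.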
Assay [7] concerns the target Thyrotropin-releasing hormone receptor (Homo sapiens) (UniProt P34981). Nature of the assay: qHTS assay to identify small molecule antagonists of the thyrotropin-releasing hormone receptor (TRHR) signaling pathway (AID 1346877; active = well fitted inhibition curve with a large enough effect in the repeat runs, not every such curve was filed as active; note: series mostly up to about 51 µM). The method in brief:
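Cells (TRHR-HEK293) are plated and kept 18 h at 37 °C/5% CO2. A calcium-sensitive dye is added for 2 h, compound follows for 5 min at room temperature, and TRH is then given at 1 nM final.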

Assay [8] has the same target. The assay is described as follows: qHTS assay to identify small molecule agonists of the thyrotropin-releasing hormone receptor (TRHR) signaling pathway (AID 1346891; calls by dose curve;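 note: HEK293 cells expressing TRHR with calcium dye readout; series mostly up to about 58 µM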). The method in brief: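 Compounds were tested as agonists at 15 concentrations, in triplicate, on TRHR-Hek293 cells; calcium-sensitive dye fluorescence was recorded for 3 min following addition.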
Assay [9] can be described thus: Human pregnane X receptor (PXR) small molecule agonists, qHTS cell viability counter screen (AID 1346977). Note: nearly all actives have a fitted effect of over 50% in size. Note: potency is the fitted concentration of half-maximal effect. Summed up: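 Viability counter screen: CellTiter-Fluor signal in PXR-Luc HepG2 cells, 24hr compound exposure, 37C, 5% CO2.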
Assay [10] in a line: Caspase-3/7 induction in HepG2 cells by small molecules, qHTS assay (AID 1346978). Note: nearly all actives have a fitted effect of over 15% in size. Note: potency is the fitted concentration of half-maximal effect. The method in brief: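 Caspase-3/7 induction was measured by Caspase-Glo 3/7 luminescence (30 min, room temperature) after a 17 hr compound exposure of wild-type HepG2 cells seeded at 2,000 per well and pre-incubated 5 hr.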
Assay [11] in a line: Caspase-3/7 induction in CHO-K1 cells by small molecules, qHTS cell viability counter screen (AID 1346979). Note: nearly all actives have a fitted effect of over 35% in size. Note: potency is the fitted concentration of half-maximal effect. The method in brief: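 Viability readout by fluorescence (CellTiter-Fluor) on wild-type CHO-K1 cells exposed for 16hr at 37C and 5% CO2 to compounds delivered in DMSO; reagent incubated 1hr before reading.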
Assay [12] in a line: Caspase-3/7 induction in CHO-K1 cells by small molecules, qHTS assay (AID 1346980). Note: nearly all actives have a fitted effect of over 15% in size. Note: potency is the fitted concentration of half-maximal effect. Summed up: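 Luminescent Caspase-Glo 3/7 read (30min, room temperature) quantified apoptosis induction. Cells were wild-type CHO-K1, treated with compound for 17hr at 37 C and 5% CO2.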
Assay [13] can be described thus: Caspase-3/7 induction in HepG2 cells by small molecules, qHTS cell viability counter screen (AID 1346981). Note: nearly all actives have a fitted effect of over 30% in size. Note: potency is the fitted concentration of half-maximal effect. The method in brief: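 Steps: seed 2,000 HepG2 cells per well; incubate 5 hr at 37 C; pin-add compounds in DMSO; incubate 16 hr; add CellTiter-Fluor; after 1 hr at 37 C and 5% CO2, read fluorescence.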
Assay [14] addresses Nuclear receptor subfamily 1 group I member 2 (Homo sapiens) (UniProt O75469). The assay is described as follows: Human pregnane X receptor (PXR) small molecule agonists, qHTS assay (AID 1346982). Note: nearly all actives have a fitted effect of over 35% in size. Note: potency is the fitted concentration of half-maximal effect. The method in brief: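 Agonist mode qHTS: PXR-Luc HepG2 cells plated 5 hr before DMSO-dissolved compounds were pinned in, cultured 24 hr at 37 C, 5% CO2; ONE-Glo luminescence readout.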

The target in assay [15] is Acetylcholinesterase (Homo sapiens) (UniProt P22303). Nature of the assay: Acetylcholinesterase (AChE) small molecule antagonists: colormetric cell-based qHTS assay (AID 1347395; calls by dose curve; note: nearly all actives have a fitted effect of over 30% in size; note: potency is the fitted concentration of half-maximal effect). Summed up: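 Homogeneous whole-cell format. SH-SY5Y cells seeded overnight, dosed with compound (30 min, 37 C, 5% CO2), then given DTNB/acetylthiocholine cocktail for 90 min at 37 C; colorimetric signal.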
Acetylcholinesterase (Homo sapiens), sequence (P22303 whole entry, looked up): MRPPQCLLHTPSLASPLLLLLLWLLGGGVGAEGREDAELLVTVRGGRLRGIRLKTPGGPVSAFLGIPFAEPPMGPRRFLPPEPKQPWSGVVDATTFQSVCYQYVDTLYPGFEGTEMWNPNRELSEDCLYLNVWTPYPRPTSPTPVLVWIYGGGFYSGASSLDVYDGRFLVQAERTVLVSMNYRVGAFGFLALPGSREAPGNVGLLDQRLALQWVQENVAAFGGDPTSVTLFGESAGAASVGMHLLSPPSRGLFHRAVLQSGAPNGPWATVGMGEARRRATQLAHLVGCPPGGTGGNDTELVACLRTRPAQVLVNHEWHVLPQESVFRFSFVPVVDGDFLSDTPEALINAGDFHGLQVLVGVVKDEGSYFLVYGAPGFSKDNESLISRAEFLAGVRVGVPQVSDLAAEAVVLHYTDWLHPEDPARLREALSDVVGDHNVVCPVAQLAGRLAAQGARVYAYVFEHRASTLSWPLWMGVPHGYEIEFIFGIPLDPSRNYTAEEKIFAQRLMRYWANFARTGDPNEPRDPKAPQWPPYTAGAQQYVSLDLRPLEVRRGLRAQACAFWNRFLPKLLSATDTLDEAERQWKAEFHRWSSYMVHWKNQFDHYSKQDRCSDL

The nature of assay [16]: qHTS assay to identify small molecule agonists of the progesterone receptor (PR) signaling pathway - cell viability counter screen (AID 1346799; calls by dose curve; note: nearly all actives have a fitted effect of over 45% in size; note: potency is the fitted concentration of half-maximal effect). The method in brief:
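In parallel with the beta-lactamase readout, cytotoxicity toward PR-UAS-bla HEK293T cells was measured by CellTiter-Glo luminescence following 16 hr compound incubation in 2% charcoal-stripped FBS medium.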

Assay [17] concerns the target Nuclear receptor subfamily 1 group I member 2 (Rattus norvegicus) (UniProt Q9R1A7). The assay is described as follows: Rat pregnane X receptor (rPXR) activation by small molecules, qHTS assay (AID 1346983). Note: nearly all actives have a fitted effect of over 20% in size. The conditions noted are these: rPXR luciferase reporter cells, One-Glo luminescence, 24 h; stronger effect = higher value. The method in brief:
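Luminescent readout (One-Glo luciferase, 30 min room temperature) followed 24 hr compound treatment at 37 C of rPXR cells plated 2,000 per well and preincubated 5hr; qHTS format with compounds delivered in DMSO.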

Assay [18] has as its target Nuclear receptor subfamily 1 group I member 2 (Homo sapiens) (UniProt O75469). The assay is described as follows: CYP3A4 induction through human pregnane X receptor (PXR) by small molecules, qHTS assay (AID 1346984). Note: nearly all actives have a fitted effect of over 40% in size. The method in brief:
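Steps: seed DPX-2 cells, 5 hr at 37C; pin-transfer compounds; 24 hr at 37C; add Luciferin-IPA (3uM final), 3 hr at 37C; add One-Glo, 30 min RT; read luminescence.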

Assay [19] shares this target. The assay is described as follows: Human pregnane X receptor (PXR) activation by small molecules, qHTS assay (AID 1346985). Note: nearly all actives have a fitted effect of over 40% in size. The method in brief:
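DPX-2 cells (HepG2 co-transfected with a PXR response element and a CYP3A4-promoter luciferase construct) were seeded at 2,000 per well, rested 5 hr at 37C, then exposed to DMSO-dissolved compounds for 24 hr. Activation was read as luciferase luminescence.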
% is set by controls: 0 for no effect and ±100 for the full control effect.

Nuclear receptor subfamily 1 group I member 2 (Homo sapiens), sequence (O75469 whole entry, looked up): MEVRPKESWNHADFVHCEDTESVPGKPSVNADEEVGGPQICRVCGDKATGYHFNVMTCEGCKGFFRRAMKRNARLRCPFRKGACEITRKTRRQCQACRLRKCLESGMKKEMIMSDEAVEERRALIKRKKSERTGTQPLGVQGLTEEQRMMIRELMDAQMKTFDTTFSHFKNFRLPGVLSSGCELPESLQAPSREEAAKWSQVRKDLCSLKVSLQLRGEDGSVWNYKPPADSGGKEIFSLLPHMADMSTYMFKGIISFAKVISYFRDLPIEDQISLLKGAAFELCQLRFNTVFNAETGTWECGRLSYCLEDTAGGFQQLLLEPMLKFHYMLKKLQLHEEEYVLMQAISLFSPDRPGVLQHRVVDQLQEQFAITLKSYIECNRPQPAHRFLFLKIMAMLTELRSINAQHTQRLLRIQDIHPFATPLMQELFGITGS
Thyrotropin-releasing hormone receptor (Homo sapiens), sequence (P34981 whole entry, looked up): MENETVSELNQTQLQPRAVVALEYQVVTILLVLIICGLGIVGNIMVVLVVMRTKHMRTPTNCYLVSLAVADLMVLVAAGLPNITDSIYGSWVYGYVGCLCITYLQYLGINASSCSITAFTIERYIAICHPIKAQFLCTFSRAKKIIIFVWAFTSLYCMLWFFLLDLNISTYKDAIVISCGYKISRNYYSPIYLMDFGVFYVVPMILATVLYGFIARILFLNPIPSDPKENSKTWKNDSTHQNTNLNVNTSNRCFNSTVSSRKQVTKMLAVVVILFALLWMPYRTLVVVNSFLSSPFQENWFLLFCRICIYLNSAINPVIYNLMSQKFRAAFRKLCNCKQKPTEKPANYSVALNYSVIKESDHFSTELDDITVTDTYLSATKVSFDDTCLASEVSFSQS
Progesterone receptor (Homo sapiens), sequence (P06401 whole entry, looked up): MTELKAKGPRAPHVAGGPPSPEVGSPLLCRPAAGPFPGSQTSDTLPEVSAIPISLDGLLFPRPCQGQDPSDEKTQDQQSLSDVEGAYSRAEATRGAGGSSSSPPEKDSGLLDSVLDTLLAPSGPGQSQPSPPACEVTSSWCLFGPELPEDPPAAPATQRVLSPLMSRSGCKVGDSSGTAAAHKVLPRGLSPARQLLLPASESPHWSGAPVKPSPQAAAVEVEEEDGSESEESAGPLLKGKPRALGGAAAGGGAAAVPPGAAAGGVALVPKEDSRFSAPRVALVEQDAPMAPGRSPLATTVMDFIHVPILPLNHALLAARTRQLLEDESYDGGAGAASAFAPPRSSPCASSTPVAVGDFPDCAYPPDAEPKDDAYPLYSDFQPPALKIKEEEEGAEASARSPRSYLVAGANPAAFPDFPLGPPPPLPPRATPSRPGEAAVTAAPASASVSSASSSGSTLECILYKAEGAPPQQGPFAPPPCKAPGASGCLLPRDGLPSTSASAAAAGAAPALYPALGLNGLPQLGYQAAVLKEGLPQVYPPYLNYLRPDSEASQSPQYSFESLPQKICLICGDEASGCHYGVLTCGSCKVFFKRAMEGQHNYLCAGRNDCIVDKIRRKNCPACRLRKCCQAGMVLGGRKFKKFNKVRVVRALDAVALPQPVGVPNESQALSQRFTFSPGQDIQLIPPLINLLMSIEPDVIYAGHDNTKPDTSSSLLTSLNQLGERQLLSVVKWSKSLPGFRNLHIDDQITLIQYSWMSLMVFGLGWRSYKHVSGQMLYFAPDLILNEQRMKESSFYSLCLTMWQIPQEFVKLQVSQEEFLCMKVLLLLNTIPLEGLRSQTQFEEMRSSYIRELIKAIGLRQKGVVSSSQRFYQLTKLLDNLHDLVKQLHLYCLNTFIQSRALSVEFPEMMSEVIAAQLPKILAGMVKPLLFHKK
Nuclear receptor subfamily 1 group I member 2 (Rattus norvegicus), sequence (Q9R1A7 whole entry, looked up): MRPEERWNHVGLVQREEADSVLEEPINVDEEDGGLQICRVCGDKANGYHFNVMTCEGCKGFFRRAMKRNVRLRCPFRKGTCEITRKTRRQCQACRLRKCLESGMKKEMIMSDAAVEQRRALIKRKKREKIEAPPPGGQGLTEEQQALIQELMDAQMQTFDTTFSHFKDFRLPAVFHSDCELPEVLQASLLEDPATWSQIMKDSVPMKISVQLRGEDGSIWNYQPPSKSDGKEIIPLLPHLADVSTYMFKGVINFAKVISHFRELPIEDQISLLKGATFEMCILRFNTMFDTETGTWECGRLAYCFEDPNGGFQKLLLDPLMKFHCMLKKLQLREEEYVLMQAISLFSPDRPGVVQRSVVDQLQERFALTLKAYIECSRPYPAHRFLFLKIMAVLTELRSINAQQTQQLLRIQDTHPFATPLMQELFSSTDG

`CCCCNC(=O)OCC#CI`: the Potency result in assay [1], in assay [2], in [3], in assay [4], in assay [5] and in assay [7] was “inactive” in each case. In addition, the Potency entry in [10], in [12], in assay [14] and in assay [15] was “inactive” in each case. Besides, the call in [6] and in [8] was inactive. The Potency was 35.5 µM (active) and 27.3 µM (active) in assay [9]; 30.5 µM (active) and 27.3 µM (active) in assay [11]; 48.3 µM (active) and 61.1 µM (active) in assay [13].
Regarding `CCc1ccccc1N`, the Potency result in [1], in assay [2], in assay [16], in assay [5], in assay [9] and in assay [10] was “inactive” in each case. Moreover, the Potency entry in assay [11], in assay [12], in [13], in [14] and in [15] was “inactive” each time. In addition, the result in assay [6] was inactive.
For `O=[N+]([O-])O[C@H]1CO[C@H]2[C@@H]1OC[C@H]2O[N+](=O)[O-]`, the Potency entry in [1], in [2], in assay [4], in [5], in assay [7] and in [9] was “inactive” in each case. The Potency result in [10], in assay [11], in assay [13], in assay [14], in [19] and in assay [15] was “inactive” throughout. In addition, the call in assay [6], in [8] and in assay [18] was inactive. In addition, the max activation in [17] was -0.141% (inactive).
Regarding `CC(C)c1ccc(OP(=O)(Oc2ccc(C(C)C)cc2)Oc2ccc(C(C)C)cc2)cc1`, the Potency entry in assay [1], in assay [2], in assay [4], in assay [5], in [7] and in assay [9] was “inactive” throughout. The Potency entry in assay [10], in [11], in assay [12] and in assay [13] was “inactive” each time. Moreover, the Potency entry in assay [16] is “inactive and 30.6 µM (active)”; in [14], 4.36 µM (active) and 5.45 µM (active) and 10.9 µM (active); in assay [15], 35.8 µM (active) and 31.7 µM (active). Further, the outcome in assay [6] and in assay [8] was inactive.
With `NC(=O)CF`, the Potency entry in [1], in assay [2], in [16], in assay [4], in [5] and in assay [7] was “inactive” each time. Also, the Potency result in assay [9], in assay [10], in [11], in assay [12], in [14] and in [15] was “inactive” throughout. Also, in [6], the compound was classed as inactive.
In the case of `COc1ccc(C(O)(c2cncnc2)C2CC2)cc1` (stereo unspecified), the Potency result in assay [1], in [2], in assay [4], in assay [5], in [7] and in assay [9] was “inactive” throughout. Further, the Potency entry in assay [10], in assay [11], in [12], in [13], in assay [14] and in assay [15] was “inactive” in each case. In addition, the call in assay [6] and in assay [8] was inactive.
With `CC(C)(C)CC(C)(C)c1ccc(O)cc1`, the Potency result in [1], in [2] and in assay [7] was “inactive” throughout. Further, the Potency in assay [3] was 54.5 µM (active); in [5] it was 43.6 µM (active) and inactive; in assay [9], 54.5 µM (active); in [10], 51.4 µM (active); in [11], 50 µM (active); in [12], 51.4 µM (active). Also, the Potency is 61.1 µM (active) in assay [13]; 19.3 µM (active) and inactive in assay [14]; 39.9 µM (active) and inactive in [15]. Also, the compound was called inactive in assay [6] and in assay [8].
For `CCN(C(C)=O)c1cccc(-c2ccnc3c(C#N)cnn23)c1`, the Potency result in [1], in [2], in [3], in assay [5], in assay [7] and in assay [9] was “inactive” each time. For the same compound, the Potency result in assay [10], in assay [11], in assay [12], in assay [13], in [14] and in [19] was “inactive” in each case. The Potency result in assay [15] was “inactive”. The compound was called inactive in assay [6], in [8] and in [18]. The max activation in assay [17] was -2.18% (inactive).
